# Hit rate of the full screen: of about 5,500 compounds, about 2,000 (36%) were called active. Not shown: some 18% with an inconclusive outcome. The list shows a part of the results. A number with no mark means an inactive call. Rule as the data show it: active = normalized growth mostly below about 0.91 (no sharp cut-off); inconclusive = no clear call, values can overlap the other calls; inactive = mostly above about 0.92.
# Assay: chemical genetic growth profiling, strain panel (AID 1159580);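 also: tested at 20 µM; growth read once vehicle control cultures reached saturation at 30 °C; 1 = growth at the plate median or of vehicle wells; lower values mean less growth of the strain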
# Conditions: S. cerevisiae deletion strains, growth OD
# [1] = locus YAL040C, strain CLN3, hits give low values
# [2] = locus YCL061C, strain MRC1 (second series), hits give low values
# [3] = locus YDR363W, strain ESC2, hits give low values
# [4] = locus YGR078C, strain PAC10, hits give low values
# [5] = locus YMR307W, strain GAS1, hits give low values
# [6] = locus YNL153C, strain GIM3, hits give low values
# [7] = locus YNL175C, strain NOP13, hits give low values
# [8] = locus YNL197C, strain WHI3, hits give low values
# [9] = locus YNL224C, strain SQS1, hits give low values
# [10] = locus YOR083W, strain WHI5 (second series), hits give low values
# [11] = locus YPL241C, strain CIN2, hits give low values
structure (smiles),measurement,setting,value
COc1cccc(C2CCN(C(=O)c3cccc4ccccc34)CC2)c1,normalized growth,"locus YAR019C, strain CDC15, hits give low values",0.996
same,normalized growth,"locus YBL105C, strain PKC1, hits give low values",0.988
same,normalized growth,"locus YBR135W, strain CKS1, hits give low values",0.982
same,normalized growth,"locus YBR136W, strain MEC1, hits give low values",0.981
same,normalized growth,"locus YBR160W, strain CDC28, hits give low values",0.991
same,normalized growth,"locus YDL017W, strain CDC7, hits give low values",0.99
same,normalized growth,"locus YDL028C, strain MPS1, hits give low values",0.993
same,normalized growth,"locus YDL101C, strain DUN1, hits give low values",0.982
same,normalized growth,"locus YDL108W, strain KIN28, hits give low values",0.987
same,normalized growth,"locus YDL132W, strain cdc53, hits give low values",0.993
same,normalized growth,"locus YDL214C, strain PRR2, hits give low values",0.866
same,normalized growth,"locus YDR052C, strain DBF4, hits give low values",0.99
same,normalized growth,"locus YDR054C, strain cdc34, hits give low values",0.988
same,normalized growth,"locus YDR226W, strain ADK1, hits give low values",0.988
same,normalized growth,"locus YDR477W, strain SNF1, hits give low values",0.923
same,normalized growth,"locus YER123W, strain YCK3, hits give low values",0.828
same,normalized growth,"locus YER133W, strain GLC7, hits give low values",0.899
same,normalized growth,"locus YFL009W, strain cdc4, hits give low values",0.992
same,normalized growth,"locus YFL029C, strain CAK1, hits give low values",0.99
same,normalized growth,"locus YFR003C, strain YPI1, hits give low values",0.987
same,normalized growth,"locus YFR019W, strain FAB1, hits give low values",0.89
same,normalized growth,"locus YFR028C, strain CDC14, hits give low values",0.99
same,normalized growth,"locus YGR040W, strain KSS1, hits give low values",0.904
same,normalized growth,"locus YGR052W, strain FMP48, hits give low values",0.958
same,normalized growth,"locus YGR092W, strain DBF2, hits give low values",0.903
same,normalized growth,"locus YHR030C, strain SLT2, hits give low values",1
same,normalized growth,"locus YHR079C, strain IRE1, hits give low values",0.967
same,normalized growth,"locus YHR082C, strain KSP1, hits give low values",0.946
same,normalized growth,"locus YHR205W, strain SCH9, hits give low values",0.907
same,normalized growth,"locus YIL147C, strain SLN1, hits give low values",0.987
same,normalized growth,"locus YJL095W, strain BCK1, hits give low values",0.973
same,normalized growth,"locus YJL128C, strain PBS2, hits give low values",0.935
same,normalized growth,"locus YJL157C, strain FAR1, hits give low values",0.886
same,normalized growth,"locus YJR016C, strain ILV3, hits give low values",0.99
same,normalized growth,"locus YJR066W, strain TOR1 (second series), hits give low values",0.882
same,normalized growth,"locus YJR066W, strain TOR1, hits give low values",0.948
same,normalized growth,"locus YKL048C, strain ELM1, hits give low values",0.919
same,normalized growth,"locus YKL067W, strain YNK1, hits give low values",0.907
same,normalized growth,"locus YKL101W, strain HSL1, hits give low values",0.882
same,normalized growth,"locus YKL193C, strain SDS22, hits give low values",0.991
same,normalized growth,"locus YKL203C, strain TOR2, hits give low values",0.978
same,normalized growth,"locus YLR113W, strain HOG1, hits give low values",0.91
same,normalized growth,"locus YLR133W, strain CKI1, hits give low values",0.94
same,normalized growth,"locus YLR403W, strain SFP1, hits give low values",0.922
same,normalized growth,"locus YML070W, strain DAK1, hits give low values",0.859
same,normalized growth,"locus YMR001C, strain CDC5, hits give low values",0.987
same,normalized growth,"locus YMR205C, strain PFK2 (second series), hits give low values",0.914
same,normalized growth,"locus YMR277W, strain FCP1, hits give low values",0.995
same,normalized growth,"locus YNL006W, strain LST8, hits give low values",0.987
same,normalized growth,"locus YNL020C, strain ARK1, hits give low values",0.9
same,normalized growth,"locus YNL161W, strain CBK1, hits give low values",0.992
same,normalized growth,"locus YNL183C, strain NPR1, hits give low values",0.963
same,normalized growth,"locus YNL207W, strain RIO2, hits give low values",0.997
same,normalized growth,"locus YNL222W, strain SSU72, hits give low values",0.994
same,normalized growth,"locus YNL307C, strain MCK1 (second series), hits give low values",0.903
same,normalized growth,"locus YOL078W, strain AVO1, hits give low values",0.997
same,normalized growth,"locus YOL136C, strain PFK27, hits give low values",0.898
same,normalized growth,"locus YOR061W, strain CKA2, hits give low values",0.877
same,normalized growth,"locus YOR119C, strain RIO1, hits give low values",0.954
same,normalized growth,"locus YOR231W, strain MKK1, hits give low values",0.935
same,normalized growth,"locus YOR329C, strain SCD5, hits give low values",0.991
same,normalized growth,"locus YPL031C, strain PHO85, hits give low values",0.913
same,normalized growth,"locus YPL153C, strain RAD53, hits give low values",0.899
same,normalized growth,"locus YPL204W, strain HRR25, hits give low values",0.923
same,normalized growth,"locus YPL209C, strain IPL1, hits give low values",0.992
same,normalized growth,"locus YPL256C, strain CLN2, hits give low values",0.942
same,normalized growth,"locus YPR025C, strain CCL1, hits give low values",0.995
same,normalized growth,"locus YPR106W, strain ISR1, hits give low values",0.979
same,normalized growth,"locus YPR111W, strain DBF20, hits give low values",0.975
same,normalized growth,"strain NNK1, hits give low values",0.976
same,normalized growth,"strain TSCII, hits give low values",0.993
C[N+](C)(C)CCC(=O)c1cccc2ccccc12,normalized growth,[1],0.095 (active)
same,normalized growth,[2],0.951
same,normalized growth,"locus YDR150W, strain NUM1, hits give low values",0.972
same,normalized growth,[3],0.962
same,normalized growth,[4],0.989
same,normalized growth,"locus YJR075W, strain HOC1, hits give low values",0.813 (active)
same,normalized growth,"locus YMR263W, strain SAP30, hits give low values",0.99
same,normalized growth,[5],0.775 (active)
same,normalized growth,[6],0.104 (active)
same,normalized growth,[7],0.0891 (active)
same,normalized growth,[8],0.93
same,normalized growth,[9],0.0743 (active)
same,normalized growth,[10],0.231 (active)
same,normalized growth,[11],1
COC(=O)C1C(O)CCC2CN3CCc4c([nH]c5ccccc45)C3CC21 (centres undefined),normalized growth,[1],0.997
same,normalized growth,[2],1.01
same,normalized growth,[3],1
same,normalized growth,"locus YER002W, strain NOP16, hits give low values",1.01
same,normalized growth,[4],1.01
same,normalized growth,"locus YGR229C, strain SMI1, hits give low values",1.04
same,normalized growth,[5],1.01
same,normalized growth,[6],0.981
same,normalized growth,[7],1.02
same,normalized growth,[8],0.995
same,normalized growth,[9],1
same,normalized growth,"locus YNL322C, strain KRE1, hits give low values",1.03
same,normalized growth,[10],1
same,normalized growth,[11],1.01
